Reference: publication PMC5540273 (PLoS ONE, 2017)

What was measured:
Conditions in all cases: concentration: 1 μM,replicates: in singlicate; n = 1
MLK1 = test system: T1, MLK1
T1 construct: gene MAP3K9

MLK2 = test system: MLK2
MLK3 = test system: MLK3
MRCKA = test system: MRCKA
MRCKB = test system: T2, MRCKB
T2 construct: gene CDC42BPB

MST1R = test system: MST1R
MST1 = test system: T3, MST1
T3 construct: gene STK4

MST2 = test system: T4, MST2
T4 construct: gene STK3

MST3 = test system: T5, MST3
T5 construct: gene STK24

MST4 = test system: MST4
MTOR = test system: MTOR
MUSK = test system: MUSK
MYLK2 = test system: MYLK2
MYLK4 = test system: MYLK4
MYLK = test system: MYLK
MYO3A = test system: MYO3A
MYO3B = test system: MYO3B
NDR1 = test system: T6, NDR1
T6 construct: gene STK38

NDR2 = test system: NDR2
NEK10 = test system: NEK10
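Note: KINOMEscan kinase panel screen.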

Row | Structure (SMILES) | %Inh (MLK1) | %Inh (MLK2) | %Inh (MLK3) | %Inh (MRCKA) | %Inh (MRCKB) | %Inh (MST1R) | %Inh (MST1) | %Inh (MST2) | %Inh (MST3) | %Inh (MST4) | %Inh (MTOR) | %Inh (MUSK) | %Inh (MYLK2) | %Inh (MYLK4) | %Inh (MYLK) | %Inh (MYO3A) | %Inh (MYO3B) | %Inh (NDR1) | %Inh (NDR2) | %Inh (NEK10)
1 | C[C@@H]1CCN(C(=O)N2CCCC2)C[C@@H]1N(C)c1ncnc2[nH]ccc12 | 97.4% | 33% | 67% | 0% | 0% | 8% | 100% | 23% | 25% | 0% | 8% | 0% | 5% | 3% | 2% | 1% | 0% | 4% | 0% | 30%
2 | COC(=O)c1cccc(NC(=O)NC2CCN(c3ccnc(NCc4ccc(F)cc4)n3)CC2)c1 [GSK1379860] | 0% | 0% | 0% | 12% | 0% | 31% | 0% | 0% | 0% | 0% | 23% | 0% | 7% | 0% | 0% | 0% | 0% | 0% | 0% | 1%
3 | CCn1c(-c2nonc2N)nc2cncc(Br)c21 [SB-738004] | 0% | 0% | 12% | 11% | 0% | 19% | 0% | 6% | 19% | 0% | 15% | 0% | 16% | 16% | 31% | 39% | 3% | 38% | 35% | 43%
4 | CN(c1ccc2c(c1)nc(NCc1ccc(F)cc1)n2C)c1ccnc(Nc2ccc(CS(C)(=O)=O)cc2)n1.Cl [GW813244] | 24% | 44% | 0% | 6% | 0% | 0% | 16% | 0% | 1% | 3% | 0% | 51% | 0% | 13% | 1% | 0% | 45% | 31% | 0% | 10%
5 | O=c1[nH]cc(-c2ccc(O)cc2)c2sc(-c3ccncc3)cc12 [GSK1033723] | 0% | 0% | 3% | 22% | 14% | 44% | 1% | 7% | 6% | 0% | 18% | 0% | 33% | 44% | 26% | 0% | 0% | 38% | 8% | 12%
6 | C[C@@H](Oc1cc(-n2cnc3cc(-c4ccncc4)ccc32)sc1C(N)=O)c1ccccc1Cl [GSK479719] | 61% | 0% | 24% | 0% | 8% | 21% | 56% | 70% | 0% | 0% | 6% | 11% | 22% | 0% | 1% | 0% | 0% | 0% | 0% | 0%
7 | CC(=O)c1c(-c2ccncc2)[nH]c(-c2ccncc2)c1C [GW493036] | 4% | 0% | 0% | 20% | 3% | 42% | 11% | 8% | 0% | 0% | 0% | 8% | 4% | 7% | 4% | 42% | 0% | 19% | 0% | 0%
8 | O=C(Nc1ccccc1)c1cccc(Oc2ccc3nccn3n2)c1 | 0% | 0% | 0% | 9% | 0% | 7% | 25% | 14% | 37% | 0% | 14% | 73% | 0% | 0% | 0% | 0% | 0% | 0% | 22% | 0%
9 | NC(=O)c1ccc(-c2cc3ncnc(SCC(=O)O)c3s2)cc1 | 0% | 0% | 0% | 0% | 0% | 21% | 0% | 0% | 0% | 0% | 39% | 0% | 0% | 0% | 0% | 0% | 3% | 31% | 0% | 0%
10 | CCOC(=O)N1CCC(n2cnc(-c3ccc(F)cc3)c2-c2ccnc(N)n2)CC1 [SB-219952] | 4% | 0% | 27% | 20% | 3% | 0% | 20% | 0% | 44% | 0% | 66% | 0% | 20% | 21% | 45% | 17% | 0% | 0% | 0% | 0%
11 | N#Cc1cccc(C(=O)NC2CCN(c3ccnc(Nc4ccc(F)cc4)n3)C2)c1 (stereo not drawn) [GSK1379708] | 1% | 0% | 9% | 6% | 0% | 39% | 2% | 0% | 0% | 0% | 4% | 0% | 0% | 0% | 0% | 4% | 0% | 0% | 41% | 1%
12 | CC(C(=O)NC1CCN(c2ccnc(Nc3ccc(F)cc3)n2)C1)c1ccc(Cl)cc1 (stereo not drawn) [GSK1379713] | 0% | 12% | 0% | 0% | 0% | 0% | 5% | 0% | 0% | 0% | 17% | 6% | 3% | 0% | 0% | 0% | 0% | 15% | 0% | 0%
13 | CCn1c(-c2nonc2N)nc2cncc(CNC3CCNCC3)c21.Cl [SB-747651] | 3% | 0% | 0% | 7% | 4% | 31% | 19% | 0% | 0% | 0% | 30% | 9% | 4% | 0% | 8% | 5% | 0% | 1% | 0% | 20%
14 | Cc1ccc(C(=O)Nc2ccc(Oc3ccc4nc(NC(=O)C5CC5)cn4c3)c(F)c2)c(=O)n1-c1ccccc1 | 80% | 92.4% | 13% | 0% | 0% | 100% | 47% | 100% | 5% | 0% | 0% | 99.8% | 0% | 0% | 15% | 0% | 4% | 8% | 0% | 0%
15 | O=C(Nc1n[nH]c2cc(-c3ccco3)ccc12)C1CC1 [SB-737447] | 0% | 34% | 0% | 25% | 1% | 0% | 0% | 15% | 17% | 3% | 0% | 0% | 86% | 6% | 44% | 14% | 0% | 0% | 22% | 0%
16 | COc1cc2nccc(Nc3ccc(Oc4ccccc4)cc3)c2cc1OC.Cl [GI261656] | 0% | 0% | 15% | 0% | 0% | 30% | 0% | 0% | 0% | 0% | 10% | 0% | 0% | 0% | 7% | 6% | 0% | 0% | 29% | 18%
17 | O=C(NOCC1CC1)c1cc(Br)c(F)c(F)c1Nc1ccc(I)cc1Cl | 0% | 0% | 0% | 0% | 0% | 31% | 3% | 6% | 18% | 0% | 26% | 9% | 0% | 0% | 0% | 0% | 20% | 33% | 0% | 0%
18 | NC(=O)Nc1sc(-c2ccc(F)cc2)cc1C(N)=O [GW789449] | 39% | 25% | 35% | 0% | 0% | 0% | 37% | 49% | 21% | 25% | 23% | 0% | 11% | 97.8% | 10% | 0% | 0% | 3% | 7% | 3%
19 | CN1CCN(CCCNc2nccc(-c3c(-c4ccc(F)cc4)nn4cc(C(N)=O)ccc34)n2)CC1 [GW622475] | 0% | 16% | 12% | 11% | 0% | 36% | 28% | 15% | 33% | 0% | 5% | 6% | 10% | 5% | 26% | 10% | 0% | 33% | 0% | 25%
20 | c1ccc(Oc2ccc(Nc3ccnc4ccc(-c5ccccn5)cc34)cc2)cc1 [GW407034] | 1% | 3% | 5% | 2% | 9% | 0% | 0% | 0% | 4% | 0% | 15% | 15% | 12% | 4% | 14% | 10% | 0% | 0% | 0% | 2%
21 | Cc1ccc(CC(=O)N2CCc3cc(-c4cn(C)c5ncnc(N)c45)ccc32)cc1 [GSK2634758] | 15% | 17% | 24% | 0% | 9% | 39% | 94.9% | 58% | 56% | 35% | 32% | 0% | 87% | 0% | 0% | 0% | 9% | 18% | 8% | 0%
